Screens (PubChem BioAssay)
The list is not random: actives were taken first. Their share in the collection is about 6.8%.
T cruzi growth-1: T. cruzi intracellular proliferation inhibitors, primary screen, cell-based, beta-gal Tulahuen parasites, NIH3T3 host, luminescence. T. cruzi beta-gal in NIH3T3, GalScreen luminescence, 90 h. inhibition, % at 8.34 µM. AID 624255, 2012. 5.9% of 77,000 active;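 active = mean inhibition above about 93%, with at least 55% of replicates each passing it, limit read from the data, passing the limit was not always enough; inconclusive = only one of those two conditions holds; inactive = neither condition holds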
C diff HTS: C. difficile growth inhibitors, primary screen, HTS; 0.25% of 86,000 active; Clostridium difficile clinical isolate growth, OD600, 24 h; hits give low values; growth activity, negative = inhibition, % at 16 µg/mL (by protocol);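 active = mean growth activity at or below -80% and every replicate also at or below -80%; inconclusive = mean at or below -80% but some replicate above -80%; inactive = mean growth activity above -80%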;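 also: 0% = DMSO wells and -100% = levofloxacin 16 µg/mL wells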
Pf Dd2 growth: P. falciparum Dd2 growth inhibitors, primary screen, SYBR Green fluorescence, single dose replicates. 2.3% of 94,000 active. 72 h; hits give low values. activity change, % at 10 µM. AID 1159554, 2015; in the data active = activity change below about -80%; inconclusive = no clear call, values can overlap the other calls
T cruzi growth-2: T. cruzi intracellular proliferation inhibitors, confirmation, cell-based, NIH3T3 host, beta-gal parasite, luminescence, cherry-pick. inhibition, % at 8.35 µM. T. cruzi beta-gal in NIH3T3, GalScreen luminescence, 90 h. AID 651739, 2012. shares compounds with T cruzi growth-1. 72% of 5,600 active;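 active = mean replicate inhibition above about 95% and at least 55% of replicates individually reaching it, limit read from the data; inconclusive = only one of the two criteria is met; inactive = neither criterion is met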
T cruzi growth-3: inhibitors of intracellular T. cruzi replication, confirmation, NIH3T3 host cells, beta-gal parasites, cherry-pick, set 2 | AID 651740, 2012 | 21% of 5,600 active | inhibition, % at 2.09 µM | T. cruzi beta-gal in NIH3T3, GalScreen luminescence, 90 h | shares compounds with T cruzi growth-1;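 active = mean inhibition above about 95%, with at least 55% of replicates also reaching it, limit read from the data; inconclusive = meets just one of the two conditions; inactive = meets neither condition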;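 also: plate controls were neutral control median for no effect and positive control median for full effect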
3T3 cytotox: cytotoxicity in mouse NIH/3T3 fibroblasts, confirmation, cytotoxicity control for T. cruzi proliferation inhibitor project, cell-based, cherry-pick, single point; shares compounds with T cruzi growth-1; NIH/3T3 viability, CellTiter-Glo ATP luminescence, 90 h; cytotoxicity (signal decrease), % at 8.35 µM; 14% of 5,600 active;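 active = mean signal decrease across replicates above about 35% based on untreated-well scatter, with enough replicates individually passing, limit read from the data; inconclusive = no rule stated though some were filed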;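 also: 0% = median of neutral control wells and 100% = median of positive control wells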
3T3 cytotox 2: NIH/3T3 fibroblast cytotoxicity, confirmation, cytotoxicity control, cell-based, cherry-pick, single point, set 2. shares compounds with T cruzi growth-1. NIH/3T3 viability, CellTiter-Glo ATP luminescence, 90 h. inhibition, % at 24.9 µM. 56% of 5,600 active;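 active = mean loss of cell viability signal at or above a set limit, and enough replicates individually reaching it; inconclusive = meets only the mean limit or only the replicate share; inactive = meets neither condition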;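 also: 0% = median of neutral control wells and 100% = median of positive control wells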
Numbers without * were called inactive; ? = inconclusive; / = no result shown; + = active, no number.

SMILES | T cruzi growth-1 | C diff HTS | Pf Dd2 growth | T cruzi growth-2 | T cruzi growth-3 | 3T3 cytotox | 3T3 cytotox 2
C[C@H](CO)N1C[C@H](C)[C@@H](CN(C)C)Oc2c(NS(C)(=O)=O)cccc2C1=O | 17.7 | -2.2 | 14.4 | / | / | / | /
CCCC#Cc1ccc2c(c1)O[C@@H](CN(C)Cc1ccccc1)[C@H](C)CN([C@H](C)CO)S2(=O)=O | / | / | 15.2 | / | / | / | /
COc1ccc2c3c(n(C)c2c1)[C@@H](CO)N(C)CC31CN(C(=O)c2ccc3c(c2)OCO3)C1 | / | 2.1 | -42.9 | / | / | / | /
COc1ccc(CN(C)C[C@H]2Oc3c(NC(=O)Nc4ccc(OC)cc4)cccc3C(=O)N([C@H](C)CO)C[C@@H]2C)cc1 | 19.9 | -8.4 | -8.2 | / | / | / | /
C[C@@H]1CN([C@@H](C)CO)C(=O)c2cc(NC(=O)CCCCCC(=O)Nc3ccccc3N)ccc2O[C@@H]1CN(C)Cc1ccc2c(c1)OCO2 | / | 0.1 | -63.7 | / | / | / | /
C[C@H]1CN([C@@H](C)CO)S(=O)(=O)c2ccc(C#Cc3ccccn3)cc2O[C@@H]1CN(C)C | / | -1.9 | 13.4 | / | / | / | /
C[C@@H]1CN([C@@H](C)CO)C(=O)c2cccc(NC(=O)c3cnccn3)c2O[C@@H]1CN(C)C(=O)Nc1ccc(C(F)(F)F)cc1 | 21.8 | -2.9 | -52.1 | / | / | / | /
COc1cccc(S(=O)(=O)N(C)C[C@@H]2Oc3ncc(-c4cccc(C(=O)N(C)C)c4)cc3C(=O)N([C@@H](C)CO)C[C@H]2C)c1 | 7.9 | -3.5 | -65.5 | / | / | / | /
CC(C)CC#Cc1ccc2c(c1)O[C@@H](CN(C)C(=O)Nc1ccccc1F)[C@H](C)CN([C@@H](C)CO)S2(=O)=O | 108.3* | -23.4 | -59.9 | 107.6* | 75.8 | 24.5 | 100.6*
C[C@H](CO)N1C[C@H](C)[C@@H](CN(C)S(=O)(=O)c2cccs2)Oc2ccc(NC(=O)Nc3ccc(F)cc3)cc2C1=O | -49.4 | / | -14.8 | / | / | / | /
Cc1ccccc1S(=O)(=O)N1CC[C@@H]2[C@@H](CO)Nc3ccc(-c4ccc(C#N)cc4)cc3[C@@H]21 | ? | -2.4 | 4.0 | 97.5* | 71.4 | 65.8* | 91.7*
CC(C)NC(=O)N[C@H]1CC[C@H](CCn2cc(-c3ccc(F)cc3)nn2)O[C@@H]1CO | -88.4 | / | -14.6 | / | / | / | /
O=S(=O)(c1ccc(F)cc1)N1CCCCN2[C@H](CO)[C@H](c3ccc(C#CC4CCCC4)cc3)[C@H]2C1 | 84.2 | 38.2 | -67.0 | / | / | / | /
C[C@H](CO)N1C[C@H](C)[C@@H](CN(C)S(C)(=O)=O)Oc2ccc(NC(=O)Cn3cnnn3)cc2CC1=O | -25.7 | -10.1 | 29.9 | / | / | / | /
O=C(Nc1cccc(F)c1)N1CCCCN2[C@H](C1)[C@@H](c1ccc(-c3ccncc3)cc1)[C@@H]2CO | 110.6* | -7.3 | -37.0 | 110.8* | 70.5 | -19.5 | 7.3
O=C(Nc1ccccc1F)N1CCCCN2[C@H](CO)[C@@H](c3ccc(-c4cccnc4)cc3)[C@@H]2C1 | 55.0 | -7.2 | 7.2 | / | / | / | /
Cc1ccccc1S(=O)(=O)N(C)C[C@@H]1OCc2cnnn2CCCC(=O)N([C@@H](C)CO)C[C@@H]1C | ? | 1.6 | 26.9 | 67.9 | 47.6 | -3.0 | 14.8
C[C@H]1CN([C@@H](C)CO)S(=O)(=O)c2ccc(C3=CCCC3)cc2O[C@@H]1CN(C)C(=O)Nc1ccc2c(c1)OCO2 | 109.0* | -3.8 | -52.5 | 95.9* | 53.1 | 9.4 | 27.5*
OC[C@@H]1Nc2ccc(C#Cc3ccc(F)cc3)cc2[C@@H]2[C@H]1CCN2Cc1ccc2c(c1)OCO2 | 133.7* | 1.4 | -64.4 | 103.1* | 107.3* | 38.1* | 103.3*
C[C@@H]1CCCCO[C@@H](CN(C)S(=O)(=O)c2ccccc2)[C@@H](C)CN([C@@H](C)CO)C(=O)c2cc(NC(=O)Nc3ccccc3)ccc2O1 | 29.6 | / | -74.8 | / | / | / | /
CCCN1C[C@H](C)[C@@H](OC)CN(C)C(=O)c2ccc(NC(=O)Nc3cccc(F)c3)cc2OC[C@H]1C | -61.6 | / | -52.5 | / | / | / | /
COc1ccc2c3c(n(C)c2c1)[C@H](CO)N(C(=O)Nc1ccc(F)cc1)CC31CN(C)C1 | / | -7.5 | -77.2 | / | / | / | /
CCCNC(=O)Nc1ccc2c(c1)OC[C@H](C)N(C(=O)CC)C[C@H](C)[C@H](OC)CN(C)C2=O | -4.2 | / | -4.5 | / | / | / | /
COc1ccc(S(=O)(=O)Nc2cccc3c2O[C@@H](CN(C)C(=O)NC2CCCCC2)[C@@H](C)CN([C@H](C)CO)C3=O)cc1 | -67.9 | 2.9 | -0.6 | / | / | / | /
N#Cc1cccc(-c2ccc3c(c2)[C@H]2[C@H](CCN2S(=O)(=O)c2ccccc2F)[C@H](CO)N3)c1 | 109.8* | 7.6 | 15.1 | 93.5 | 82.1 | 47.1* | 74.0*
SMILES | T cruzi growth-1 | C diff HTS | Pf Dd2 growth | T cruzi growth-2 | T cruzi growth-3 | 3T3 cytotox | 3T3 cytotox 2
COc1ccc2c3c([nH]c2c1)[C@@H](CO)N(C(C)=O)CC31CN(Cc2cc(-c3ccccc3)on2)C1 | / | -3.5 | -60.7 | / | / | / | /
O=C(C[C@@H]1CC[C@@H]2[C@H](COC[C@H](O)CN2Cc2cccc(C(F)(F)F)c2)O1)NCc1ccc(Cl)cc1 | 82.1 | 32.4 | -23.1 | / | / | / | /
C[C@@H]1CN([C@H](C)CO)S(=O)(=O)c2ccc(C#CCN(C)C)cc2O[C@H]1CN(C)Cc1ccccc1F | 109.8* | -4.3 | -66.6 | 105.6* | 87.2 | 61.3* | 105.6*
C[C@H]1CN([C@@H](C)CO)C(=O)c2cccc(NC(=O)c3ccc(-c4nccs4)cc3)c2O[C@@H]1CN(C)Cc1ccc(-c2ccccc2)cc1 | 98.7* | -6.1 | -84.3* | 106.6* | 68.0 | -3.4 | -14.0
N#C[C@H]1[C@H](c2ccc(C#CC3CC3)cc2)[C@@H](CO)N1C(=O)c1cccc(F)c1 | ? | 18.8 | -38.1 | 97.3* | 100.8* | 6.4 | -5.4
C[C@@H]1CN([C@@H](C)CO)C(=O)c2cc(NS(=O)(=O)c3ccc(Cl)cc3)ccc2O[C@@H](C)CCCCO[C@@H]1CN(C)C(=O)Nc1cccc2ccccc12 | 98.8* | -3.8 | -75.3 | 105.4* | ? | 16.0 | 18.4
CC(C)CC#Cc1ccc2c(c1)O[C@@H](CN(C)C(=O)Cc1cccnc1)[C@H](C)CN([C@H](C)CO)S2(=O)=O | / | -0.5 | -35.4 | / | / | / | /
C[C@@H]1CCCCO[C@@H](CN(C)C(=O)Nc2ccc(C(F)(F)F)cc2)[C@@H](C)CN([C@H](C)CO)C(=O)c2cc(NS(C)(=O)=O)ccc2O1 | 19.3 | 4.9 | 9.8 | / | / | / | /
